In PMC5540273 (PLoS ONE, 2017):

Columns and labels:
Conditions in all cases: concentration: 1 μM, replicates: in singlicate; n = 1
[1] = test system: CDK4
[2] = test system: CDK5
[3] = test system: CDK7
[4] = test system: CDK8
[5] = test system: CDK9
[6] = test system: CDKL1
[7] = test system: CDKL2
[8] = test system: CDKL3
[9] = test system: CDKL5
[10] = test system: CHEK1
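Further: KINOMEscan kinase panel screen.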

SMILES	%Inh [1] [%]	%Inh [2] [%]	%Inh [3] [%]	%Inh [4] [%]	%Inh [5] [%]	%Inh [6] [%]	%Inh [7] [%]	%Inh [8] [%]	%Inh [9] [%]	%Inh [10] [%]
Cl.Oc1ccc(-c2nc(-c3ccccc3)[nH]c2-c2ccncc2)cc1 [SB-428218]	0	0	0	0	0	0	32	0	0	0
COc1ccc(Nc2nccc(-c3cccc(NC(=O)c4cc5cc(F)ccc5[nH]4)c3)n2)cc1 [GSK1229782]	48	1	4	56	0	12	30	0	0	0
CCn1c(-c2ccccn2)nc2cnccc21 [SB-736398]	34	0	0	39	0	9	17	0	0	0
CC(=O)Nc1nc2cnc(Nc3cc(NC(=O)c4cccc(CCC#N)c4)ccc3C)nc2s1	2	12	39	5	0	0	29	0	4	0
Cc1csc(-c2nc(Nc3ccncc3)c3ccccc3n2)n1 [GW869640]	20	13	31	0	9	6	1	19	19	7
COc1cc(Nc2nccc(N3CCC(NC(=O)Nc4cc(C)ccc4C)C3)n2)cc(OC)c1OC (centres unmarked) [GSK1379762]	0	0	0	20	0	0	41	0	7	25
Cn1ccc2ncnc(Oc3cccc(C(=O)Nc4ccccc4)c3)c21	0	16	4	22	1	0	13	0	0	0
CS(=O)(=O)c1ccc(-c2c(-c3ncn[nH]3)sc(N3CCOCC3)c2C#N)cc1	1	38	31	18	6	22	7	13	0	0
